# Reference: ChEMBL document CHEMBL3433997, “St. Jude Leishmania screening dataset” (2016)
# Biological target: Glucose transporter (Leishmania mexicana) (UniProt O61059)
# Assay: ST_JUDE_LEISH: Cytotoxicity at 2uM final concentration against transgenic Leishmania Mexicana promastigotes LmGT2 that are glucose transport deficient and complemented with the L. Mexicana glucose transporter 2. Activity is measured by DNA content using SYBR green in vitro
# Format: functional
row,SMILES,inhibition
1,CCCCNCc1ccc(-c2nc(CN(CCCN3CCN(C)CC3)C(=O)Nc3cccc(Cl)c3)cs2)cc1,5.61%
2,Cc1nn(CC(O)Cn2c3ccc(Br)cc3c3cc(Br)ccc32)c(C)c1Br (stereo not given),-0.3%
3,COc1ccc(OC)c(NC(=O)C2c3ccccc3C(=O)N(CC(C)C)C2c2cccs2)c1 (stereo not given),-0.44%
4,CCCC(C)Nc1nc(C)cc(N[C@@H](CC(C)C)C(=O)NC2CCCC2)n1 (stereo not given in full),3.26%
5,COc1cccc(NC(=O)c2cc(Br)cc(N3CCN(c4ccncc4)CC3)c2)c1,2.41%
6,O=C(/C=C/c1ccc(Cl)c(Cl)c1)NCCCCCN1CCC(CCNC(=O)/C=C/c2ccccc2F)CC1,2.95%
7,CNCCNCc1ccc(-c2ccc(-c3nc4ccccc4[nH]3)s2)cc1,3.75%
8,Nc1cccc(-c2ccc3ccnc(N)c3c2)c1,3.35%
9,COc1ccc(-c2nc(NC(=O)CS(=O)(=O)c3ccccc3)sc2C)cc1,1.25%
10,Cc1nc2nc(N)nc(N)c2c(C)c1Cc1ccc(Cl)cc1,28.7%
11,CC(=O)c1ccc(NC(=O)Nc2ccc(N(C)c3ccnc(Nc4cccc(CS(C)(=O)=O)c4)n3)cc2)cc1,4.04%
12,Cc1[nH]cc(Br)c(=O)c1-c1ccc(Oc2ccccc2)cc1,1.32%
13,Cc1cc(-c2ccc3c(c2)CCN(CCC2CCC(NC(=O)/C=C/c4cccc(Cl)c4)CC2)CC3)on1 (stereo not given),3.57%
14,CCCCCNc1nc(Nc2ccccc2C)nc2ccccc12,11%
15,COC(=O)Cc1ccc(N)c2ccccc12,-2.13%
16,C=CCc1cc(SC)ccc1Oc1ccc(N)cc1,1.08%
17,CN(C)CCN(C)Cc1ccc(-c2ccc3c(Nc4ccc(Cl)cc4F)ccnc3c2)o1,2.79%
18,COc1ccc(Nc2nccc(NCCNC(=O)c3cc4ccccc4s3)n2)cc1,-0.64%
19,Cc1c(Cc2ccc(C(C)C)cc2)cnc2nc(N)nc(N)c12,1.42%
20,CC[C@H](C)CNC(=O)c1cncc(-c2ccc(CNC3CCCC3)cc2)c1,1.7%

row,SMILES,inhibition
1,CN1CCN(c2cccc(-c3nnc(-c4cccc(OCC(=O)NCc5ccc(C(F)(F)F)cc5)c4)o3)c2)CC1,2.47%
2,Cc1c[nH]c2cc(/C=C/C(=O)NC3CCC(CCN4CCc5ccc(C#N)cc5CC4)CC3)ccc12 (stereo not given),2.01%
3,Cc1c(-c2cccc(NC(=O)C(C)(C)Oc3ccc(Cl)cc3)c2)nc2ncccn12,-3.03%
4,CCN(CC)CCN(Cc1ccc(-c2ccc(Br)cc2)cc1)C(=O)Cn1c(CCc2cccc(F)c2F)nc(=O)c2ccccc21,6.05%
5,Cc1cccc2[nH]cc(C3CCN(CCC4CCN(C(=O)/C=C/c5ccc(Cl)c(Cl)c5)CC4)CC3)c12,2.11%
6,COc1ccc(-c2ccc(CNC(=O)c3ccc(Cl)cc3)c(F)c2)cc1CN1CCCN(C)CC1,1.71%
7,C[C@@H](CC1CCCCC1)OC(=O)N[C@H]1CCN(C#N)C1,7.29%
8,Cc1cc(C(=O)CN2C(=O)NC(C)(c3cccc4ccccc34)C2=O)c(C)n1Cc1ccco1 (stereo not given),4.09%
9,COc1ccc2ncn(-c3ccc(C(N)=O)c(OCc4ccccc4C(F)(F)F)c3)c2c1,-3.42%
10,CN(C)CCOc1ccc(-c2cc(-c3ccc(Cl)c(O)c3)c(-c3ccnc(N)n3)o2)cc1,3.05%
11,c1cncc(CCNCc2cccc(-c3ccc(-c4nc5ccccc5[nH]4)s3)c2)c1,4.65%
12,O=c1[nH]nc(-c2ccc(N3CCCC3)c([N+](=O)[O-])c2)c2ccccc12,4.21%
13,Nc1cccc(CNCc2cccc(-c3ccc(-c4nc5ccccc5[nH]4)s3)c2)c1,5.7%
14,CCNc1cc(C(=O)N[C@@H](Cc2ccccc2)[C@H](O)CNC2(CCC(C)C)CC2)cc(N2CCCCS2(=O)=O)c1,-0.78%
15,COc1ccc2nccc([C@@H](O)CN3CCC(NC(=O)/C=C/c4c[nH]c5c(C)cccc45)CC3)c2c1,-5.23%
16,Fc1ccc2[nH]ccc(=NN=CC=Cc3ccccc3)c2c1,-2.56%
17,CN=C(S)NN=C(C)c1ccccn1,-1.99%
18,CC(C)(C)c1ccc(CN2CCC(CNC(=O)c3cc(-c4cccc(C(F)(F)F)c4)cs3)C2)cc1 (stereo not given),-5.97%
19,CN1CCN(c2ccc(Nc3ncc([N+](=O)[O-])c(Nc4ccccc4O)n3)cc2)CC1,1.84%
20,CN(CCN(C)CC(O)c1ccc(Cl)c(Cl)c1)CC(O)c1ccc(Cl)c(Cl)c1 (stereo not given),9.87%
